BH1578 lux ind: quorum light induction in luxS cqsA deficient V. cholerae; V. cholerae BH1578 lux reporter, luminescence, 6 h; activation, % at 18.7 µM; hit rate 0.16% among 350,000; AID 588436; in the data active means activation mostly above about 9.7%, no sharp cut-off
GDH-TPI counter-1: counter-screen for M. tuberculosis FBA inhibitors: GDH-TPI coupled enzymes; inhibition, % at 4.8 µM; AID 588335; hit rate 1.2% among 360,000; GDH-TPI coupled enzyme counterscreen, NADH absorbance; in the data active means inhibition above about 30%
Mtb FBA inh: Mtb fructose-bisphosphate aldolase inhibition. P9WQA3. purified M. tuberculosis FBA, fluorescence read-out. inhibition, % at 1 µM. hit rate 2.3% among 360,000
Target sequence (P9WQA3 whole entry, looked up): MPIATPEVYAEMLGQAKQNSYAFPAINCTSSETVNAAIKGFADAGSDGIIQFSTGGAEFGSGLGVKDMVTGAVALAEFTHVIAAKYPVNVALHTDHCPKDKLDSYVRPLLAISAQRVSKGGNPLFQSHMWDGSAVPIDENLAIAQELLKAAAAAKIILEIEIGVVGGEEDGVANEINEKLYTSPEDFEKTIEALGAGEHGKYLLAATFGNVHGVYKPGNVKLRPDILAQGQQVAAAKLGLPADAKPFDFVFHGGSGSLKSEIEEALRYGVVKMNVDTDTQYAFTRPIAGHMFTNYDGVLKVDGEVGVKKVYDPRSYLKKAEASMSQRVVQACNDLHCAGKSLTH
BioA inh: BioA (M. tuberculosis) enzyme inhibition; purified M. tuberculosis BioA enzyme, plate reader; inhibition, % at 9.99 µM; hit rate 0.096% among 360,000; AID 602481; in the data active means inhibition above about 40%
Mtb FBA inh conf: Mtb FBA inhibition, confirmed. shares compounds with Mtb FBA inh. purified M. tuberculosis FBA, fluorescence read-out. inhibition, % at 1 µM. hit rate 78% among 5,600. AID 651616
GDH-TPI counter-2: GDH-TPI inhibition counter-screen for FBA inhibitors; GDH-TPI coupled enzyme counterscreen, fluorescence; shares compounds with Mtb FBA inh; AID 652141; inhibition, % at 1 µM; hit rate 81% among 5,600; in the data active means inhibition above about 10%
GDH-TPI dose: counter-screen for M. tuberculosis FBA inhibitors: GDH-TPI dose response | GDH-TPI coupled enzyme assay, fluorescence, artifact counterscreen | shares compounds with Mtb FBA inh | IC50, µM | AID 652145 | hit rate 79% among 170; call rule not given here
A number is an active result; i = inactive; nt = no result shown; + = active, no number. This is a sample that favours compounds with a hit; in the whole collection about 3% have one here. Unless noted, no stated cut-off is given here; in the data, active means inhibition above about 27%; inactive means the rest.

SMILES	BH1578 lux ind	GDH-TPI counter-1	Mtb FBA inh	BioA inh	Mtb FBA inh conf	GDH-TPI counter-2	others
COc1cccc2c(=O)c3ccoc3n(C)c12	i	i	40	i	75	57
S=c1[nH]c(-c2ccccc2)cn1/N=C/c1ccccc1Br	i	i	i	i	nt	nt
Cc1noc(C)c1NC(=O)NCC[C@@H]1CC[C@H](NC(=O)c2ccncc2)[C@H](CO)O1	nt	nt	nt	i	nt	nt
CCC(=O)N(C)C[C@H]1Oc2cc(-c3cccc(F)c3)ccc2S(=O)(=O)N([C@H](C)CO)C[C@H]1C	nt	nt	nt	i	nt	nt
COc1ccc2cc3cc(C(=O)N4CCN(Cc5ccc6c(c5)OCO6)CC4)oc3nc2c1	i	46	59	i	+	+
CCOC(=O)Cc1c(C)c2ccc(N(CC)CC)cc2oc1=O	i	i	93	i	58	51
Cc1ccc2[nH]c3c(=O)n4c(nc3c2c1)SCC4	i	i	i	nt	nt	nt
O=c1[nH]c(=O)c2cc3ccccc3nc2[nH]1	i	i	75	i	47	45
O=c1[nH]nc(-c2cc(-c3ccccc3)nc3ccccc23)o1	i	i	65.0	i	121.6	93.7
O=C(C1CCN(S(=O)(=O)c2cccc3cccnc23)CC1)N1CCn2c1nc1ccccc12	i	i	i	i	nt	nt
COc1ccc(-c2nnc(-c3ccc(F)cc3)o2)cc1	i	i	i	nt	nt	nt
CN1CCN(Cc2c(O)ccc3c(-c4ccccc4)cc(=O)oc23)CC1	i	i	i	i	nt	nt
CCOc1cc(C(=O)N2CCC(CC3CC(c4cccc(Br)c4)=NO3)(C(=O)NCC3CCCCC3)CC2)cc(OCC)c1OCC (stereo unspecified)	i	i	i	i	nt	nt
CCOc1ccc(-c2cc(C(=O)NCCCN3CCN(CC)CC3)c3ccccc3n2)cc1	i	i	46	nt	61	48
C[C@H](CO)N1C[C@H](C)[C@@H](CN(C)C(=O)Nc2cccc(C(F)(F)F)c2)OCc2cnnn2CCCC1=O	nt	nt	nt	i	nt	nt
C[C@]12c3[nH]c4cc(-c5ccco5)ccc4c3CCN1C(=O)[C@@H](CC(=O)NCCCn1ccnc1)C[C@@H]2C(=O)N1CCOCC1	i	i	28.5	i	i	i
CCCNC(=O)C[C@H]1CC[C@@H]2[C@H](COc3ccc(NC(=O)COC)cc3C(=O)N2C)O1	nt	nt	nt	i	nt	nt
COc1cccc(-c2nn(C)c3sc(C(=O)NCCCN(C)Cc4ccccc4)cc23)c1	i	i	42.8	i	111.5	102.7
CC(C)(C)C(=O)OCC12CCC(O1)C1(C)C(=O)OCC21 (stereo unspecified)	i	i	46.9	nt	i	i
O=C(Nc1ccc2c(c1)[C@H]1C[C@@H](CC(=O)N3CCCCC3)O[C@H](CO)[C@H]1O2)C1CCOCC1	nt	nt	nt	i	nt	nt
Cn1cc(CCC(=O)N2CCCC(C(=O)c3cccc4ccccc34)C2)cn1 (stereo unspecified)	i	i	i	i	nt	nt
Nc1ccc(C=Cc2ccc(N)cc2)cc1	nt	nt	88	i	153	116
COc1ccc2oc(C(=O)OCC(=O)Nc3cc(S(=O)(=O)N4CCOCC4)ccc3C)c(C)c2c1	i	i	32	nt	i	i
O=C(COC(=O)C12CC3CC(CC(Br)(C3)C1)C2)Nc1cccnc1Cl	i	i	32	i	59	49
CN(C)CC(=O)N1CC[C@@H]2[C@@H](CO)N(C)c3ccc(Br)cc3[C@@H]21	nt	nt	nt	i	nt	nt
SMILES	BH1578 lux ind	GDH-TPI counter-1	Mtb FBA inh	BioA inh	Mtb FBA inh conf	GDH-TPI counter-2	others
Cc1ccc2nc(NCCNC(=O)c3ccccc3)c(C#N)cc2c1	i	i	48	i	189	144
COc1ccc2nc3c(C)n(C)ccc-3c2c1	i	i	57	nt	73	49
O=C(Nc1cccc(Cl)c1)c1cc2c(=O)n3ccccc3nc2s1	i	i	i	i	nt	nt
COc1cc(/C=C/C(=O)Nc2ccc(C)cc2)cc(OC)c1OC	i	i	i	nt	nt	nt
Cc1cc(C)c2c(N)c(C(=O)Nc3ncc(C)s3)sc2n1	i	i	43	i	121	119
C[C@H]1CN([C@@H](C)CO)C(=O)c2cc(NC(=O)C3CC3)ccc2O[C@H]1CN(C)CC1CCCCC1	nt	nt	nt	i	nt	nt
CCC(C)n1c(O)c(/C=N/Nc2ccccc2)c(=O)[nH]c1=S (stereo unspecified)	i	i	i	nt	nt	nt
Cc1c(OCC(=O)N2CCC(C(=O)O)CC2)ccc2c3c(c(=O)oc12)CCCC3	i	i	66	i	70	58
CC1(C(=O)NCCc2ccccc2)Cc2c(-c3ccc4c(c3)OCO4)ccnc2O1 (stereo unspecified)	i	i	46.2	i	59.1	41.0
Cc1ccc(-c2nc3ncccc3o2)cc1NC(=O)CC(C)C	i	i	30	nt	i	i
CC(=O)N(C)C[C@H]1Oc2cc(C#Cc3ccc(F)cc3)ccc2S(=O)(=O)N([C@@H](C)CO)C[C@@H]1C	nt	nt	nt	i	nt	nt
Nc1c(C(=O)NCCc2ccccc2)sc2nc(N3CCOCC3)c3c(c12)CCCC3	i	i	82.1	i	i	14.1
C[C@@H]1CN([C@@H](C)CO)C(=O)Cc2cc(NS(=O)(=O)c3ccc(F)cc3)ccc2O[C@@H]1CN(C)CC1CC1	nt	nt	nt	i	nt	nt
O=C(N[C@H]1CC[C@@H](CCNC(=O)C2CCCC2)O[C@H]1CO)c1ccncc1	nt	nt	nt	i	nt	nt
C[C@H](CO)N1C[C@H](C)[C@@H](CN(C)S(=O)(=O)c2ccccc2)OCCCC[C@H](C)Oc2ccc(NS(=O)(=O)c3ccccc3)cc2C1=O	nt	nt	nt	i	nt	nt
COC(=O)C1=CN(c2cccc(Cl)c2)C=C(C(=O)OC)C1c1cccc(OC)c1	i	i	54	i	111	94
O=C(C[C@@H]1CC[C@H]2[C@@H](COC[C@@H](O)CN2Cc2cc(F)cc(F)c2)O1)NC1CCCC1	nt	nt	nt	i	nt	nt
CC(=O)N(C)C[C@H]1Oc2cc(C#Cc3cccnc3)ccc2S(=O)(=O)N([C@@H](C)CO)C[C@@H]1C	nt	nt	nt	i	nt	nt
CCc1cc(C(=O)O)c(NC(=O)/C=C/c2ccc(OC)c(OC)c2)s1	i	i	i	nt	nt	nt
Cc1ccc(S(=O)(=O)N(C)C[C@@H]2Oc3ncc(-c4ccccc4)cc3C(=O)N([C@@H](C)CO)C[C@@H]2C)cc1	nt	nt	nt	i	nt	nt
C[C@@H]1CN([C@H](C)CO)C(=O)c2cc(NC(=O)Nc3ccc(F)cc3)ccc2O[C@@H]1CN(C)S(=O)(=O)c1ccc(F)cc1	nt	nt	nt	i	nt	nt
CCN(CC)c1ccc(-c2n[nH]c(=S)n2-c2ccccc2)cc1	i	i	37.0	nt	86.1	68.2
CC1(C)C=Cc2cc3ccc(=O)oc3cc2O1	i	i	48	i	i	i	GDH-TPI dose=5.7
COc1ccc(-c2nc(C#N)c(NCCc3ccccc3)o2)cc1	i	i	80	nt	37	26
C[C@@H]1CN([C@@H](C)CO)C(=O)c2cc(NC(=O)CCC(F)(F)F)ccc2O[C@@H]1CN(C)Cc1ccc(Oc2ccccc2)cc1	nt	nt	nt	i	nt	nt
